# FBPA Giardia inh: Giardia lamblia aldolase inhibition; A8B2U2; purified Giardia FBPA; Potency, µM (highest dose often 59.6 µM), without a hit: at the highest dose activity, negative = inhibition, usual class: inhibitors; hit rate 0.71% among 290,000; AID 2451; also: potency is read from the fitted curve at half-maximal effect; % is scaled to controls: 0 for no effect and ±100 for the full control effect; nearly all actives have a fitted effect of over 55% in size
# Target sequence (A8B2U2 whole entry, looked up): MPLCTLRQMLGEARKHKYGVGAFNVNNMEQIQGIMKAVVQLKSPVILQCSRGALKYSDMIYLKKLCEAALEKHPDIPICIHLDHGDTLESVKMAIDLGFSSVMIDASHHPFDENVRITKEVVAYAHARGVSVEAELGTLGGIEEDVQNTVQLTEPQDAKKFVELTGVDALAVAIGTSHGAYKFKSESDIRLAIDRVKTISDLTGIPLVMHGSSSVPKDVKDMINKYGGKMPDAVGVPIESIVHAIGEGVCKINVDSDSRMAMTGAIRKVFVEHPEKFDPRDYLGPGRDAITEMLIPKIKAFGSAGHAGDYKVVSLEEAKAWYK
#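 Giardia FBPA (40 nM reagent) was preincubated 10 min at RT with compound (up to 57.5 uM final), then substrate plus GAPDH/TPI/NAD/arsenate coupling system with diaphorase/resazurin was added; resorufin fluorescence (525/598 nm) was read after 20 min.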
# Shiga inhibitor: blocks Shiga toxin action in Vero cells; Vero cells, Shiga toxin protein synthesis inhibition reporter; inhibition, % at 38.7 µM; hit rate 9.2% among 290,000; AID 2315; in the data active = inhibition mostly above about 28%, no sharp cut-off; inactive = mostly below about 43%; also: 0% is about no effect
# Pf growth 48h: P. falciparum growth inhibition at 48 hours (one generation); P. falciparum luciferase growth in erythrocytes, 48 h; hit rate 5.9% among 310,000; Potency, µM (doses to about 28.7 µM), inactives show at the top dose activity change, negative = inhibition, hits mostly inhibitors; AID 504832; also: potency is read from the fitted curve at half-maximal effect; % is scaled to controls: 0 for no effect and ±100 for the full control effect
#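 Luciferase-expressing P. falciparum in infected erythrocytes (2% hematocrit, 0.1% parasitemia final) in RPMI 1640/0.5% Albumax were exposed to compound for 48 hours at 37 C, 5% CO2; growth read as luminescence.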
# Pf growth 96h: P. falciparum growth inhibition at 96 hours; hit rate 6.9% among 320,000; AID 504834; Potency, µM (series often up to 28.7 µM), for inactives: at the highest dose activity change, negative = inhibition, usual class: inhibitors; P. falciparum luciferase reporter growth, 96 h; also: potency is read from the fitted curve at half-maximal effect; % is scaled to controls: 0 for no effect and ±100 for the full control effect
#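 Readout is luminescence from an integrated firefly luciferase in P. falciparum. Red cells, 2% hematocrit and 0.05% parasitemia final, were cultured with compound through two parasite generations (96 hours) at 37 C, 5% CO2.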
# NS1 function inh: influenza NS1 inhibition | Potency, µM (top dose mostly 46.1 µM), without a hit: top-dose activity, positive = more growth | AID 2326 | hit rate 0.4% among 270,000; calls by dose curve; also: potency is read from the fitted curve at half-maximal effect; actives are rising curves; nearly all actives have a fitted effect of over 50% in size
#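 OD600 was taken as the measure of yeast growth restored by compound in an NS1-expressing S. cerevisiae strain. Cells had been washed out of glucose medium and diluted 1:100 into galactose -URA medium, pH 6.0.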
# CHX counter: counter-screen hit for Shiga toxin inhibitors, cycloheximide; cell reporter, cycloheximide protein synthesis inhibition counterscreen; max response, %; hit rate 12% among 300,000; AID 2314; in the data active = max response mostly above about 13%, no sharp cut-off; inactive = mostly below about 14%; also: read at 38.3 µM for the half of the compounds with a filed dose; 0% is about no effect
# * = called active by the depositor; ? = inconclusive; nt = not tested or not shown; [ ] = dose if it differs, or a comment. Hits are enriched below; roughly 21% of the tested compounds scored in any of these assays. Unless noted, calls follow the shape of the dose curve; as a rule, active = well fitted curve in the direction sought with a large enough effect; inconclusive = small, poorly fitted or top-dose-only effect, or another doubt; inactive = no such curve, though single readings can be large; an effect the other way counts as inactive or inconclusive.
SMILES,FBPA Giardia inh,Shiga inhibitor,Pf growth 48h,Pf growth 96h,NS1 function inh,CHX counter
CCCc1cc(=O)[nH]c(SCC(=O)Nc2oc(C)c3c(C)n[nH]c(=O)c23)n1,nt,nt,22.7%,7.5%,nt,nt
CCCCn1c(N)c(N(CC(C)C)C(=O)CCCc2cccs2)c(=O)[nH]c1=O,nt,-5.6,-28.6%,?,?,5.5
CCN(CCCNC(=O)CNC(=O)c1nn(-c2ccc(OC)cc2)c(=O)c2ccccc12)c1cccc(C)c1,-3.3%,-0.6,?,?,2.4%,6.7
O=C(c1cc(-c2cccc(O)c2)on1)N1CCCCCC1,-6.7%,112.1*,182.6%,36.5%,-12.5%,36.6*
Oc1ccc(/C=N/Nc2nccnc2Cl)cc1,-19.0%,74.7,nt,1.3%,-0.6%,20.9*
COc1cc(F)ccc1S(=O)(=O)NCc1cccnc1,-5.4%,nt,3.1%,21.0%,-1.5%,4.8
CC1(C)CN(c2ccc(F)cc2)C1=O,3.0%,-10.1,21.7%,3.1%,nt,-6.4
COC(=O)C1=C(C)N(CCC2=CCCCC2)C(=O)C1,?,23.9,-5.4%,nt,24.0%,21.2*
CN(C)/C=C(\C#N)c1nc2ccccc2[nH]1,-5.9%,26.0,33.5%,?,-8.9%,13.3
CCOC(=O)N/N=C/c1c[nH]c2ccccc12,-0.4%,32.0,37.8%,53.4%,nt,9.3
Clc1ccccc1Cc1noc(CN2CCSCC2)n1,-1.6%,39.6,0.0%,8.5%,0.9%,12.1*
COc1ccc(-c2nc3cnc(N4CCOCC4)nc3n(C[C@H]3CCCO3)c2=O)cc1,4.4%,nt,nt,nt,nt,nt
COC(=O)[C@@]1(Cc2ccc(F)cc2)[C@H]2c3cc(C(=O)N(C)C)n(Cc4ccc(OC)c(OC)c4)c3C[C@H]2CN1C(=O)c1ccccc1,-1.5%,-7.3,?,5.22µM*,-14.4%,-3.7
CC(C)Oc1ccc(CN2CCCC(CO)(Cc3ccc(F)cc3)C2)cc1 (stereo not given),1.2%,-6.9,?,10.4%,4.2%,-2.4
COc1ccc(OC)c(S(=O)(=O)NC2CCCCNC2=O)c1 (stereo not given),2.1%,-6.5,3.0%[0.00184 µM],1.1%,4.3%,-5.0
CN(C)c1ccc(C=Nc2ccccc2)cc1,-1.2%,52.5,7.7%,57.5%,-58.1%,5.2
COc1ccc(CC(=O)Nc2c3c(nn2C(C)(C)C)CS(=O)(=O)C3)cc1OC,nt,-7.1,28.7%,8.3%,3.4%,1.1
Cc1cc(C(=O)N/N=C/c2cc(Br)c(Br)o2)n[nH]1,-18.7%,80.4*,11.9%,-4.0%,-22.1%,22.6*
CCOc1ccc(N(CC(=O)NCc2ccccc2OC)S(C)(=O)=O)cc1,2.4%,91.7*,41.4%,nt,-2.5%,42.6*
COc1cc(C2C(C#N)=C(N)Oc3c2ccc2ccccc32)ccc1OCC(=O)Nc1ccccc1C (stereo not given),-7.6%,-2.5,10.4µM*,?,28.5%,-1.4
Cc1cc(C)cc(N(CC(=O)NC(C)C)C(=O)CCC(=O)Nc2ccccn2)c1,5.3%,-7.0,-11.9%,?,9.9%,-0.8
CCc1nn(C(CC)C(=O)NCc2cccc(OC)c2OC)c(=O)c2cc3occc3n12 (stereo not given),10.1%,-4.9,-9.1%,?,-2.2%,-0.8
CCOC(=O)c1[nH]c(C)c(C(=O)NCc2ccco2)c1C,4.5%,-11.7,16.7%,2.9%,3.3%,0.3
COc1ccc(Nc2nc(-c3cccs3)cs2)cc1,-13.3%,42.5*,316.0%,0.522µM*,3.1%,41.3*
Nc1nc2ccc(O)cc2s1,-0.3%,9.5,1.7%,10.4µM*,-8.6%,5.0
SMILES,FBPA Giardia inh,Shiga inhibitor,Pf growth 48h,Pf growth 96h,NS1 function inh,CHX counter
Cc1ccc(C)c(NC(=O)C(OC(=O)c2cc[n+]([O-])cc2)c2ccccc2)c1 (stereo not given),nt,nt,30.0%,23.2%,nt,nt
O=C(CCCCCBr)N1CCC(CC2CC(c3ccc(Cl)cc3)=NO2)(C(=O)NCC2CCCCC2)CC1 (stereo not given),-6.2%,-8.7,?,3.29µM*,10.8%,-0.6
COc1ccc(Cl)cc1NC(=O)CN(C)C(=O)c1sccc1-c1ccccc1,nt,nt,-41.7%,-54.2%,nt,nt
C=CCN(C(=O)Cn1nc(C)n2c(cc3cc(C)ccc32)c1=O)c1ccccc1,1.6%,-3.5,-15.7%,?,-8.1%,0.6
CN[C@H]1[C@@H](O)[C@@H](NC)[C@@H]2O[C@@]3(O)C(=O)C[C@@H](C)O[C@H]3O[C@H]2[C@H]1O,2.6%[21.7 µM],nt,5.1%[12.8 µM],5.2%[12.8 µM],nt,nt
COC(=O)CSc1nc(N)c(C#N)c(-c2ccco2)c1C#N,-22.3%,-20.4,21.0%,33.1%,-3.0%,6.7
COC(=O)c1c(C)[nH]c(C(=O)/C=C/c2ccccc2Cl)c1C,2.2%,104.7*,74.1%,-8.3%,12.7%,60.6*
COc1ccc(OC)c(Nc2nc(N)nc(-c3cc4ccccc4o3)n2)c1,3.3%,0.5,?,nt,-14.9%,-0.8
COc1ccccc1NC(=S)N1CCC(c2nc3cc(C)c(C)cc3[nH]2)CC1,1.0%,0.3,?,11.7µM*,?,-2.9
Cc1cc(O)c(-c2cc(O)c(C)cc2O)cc1O,15.8µM*,10.6,?,-14.9%,8.3%,10.3*
O=c1[nH]c(O)c(C=Nc2ccc(Cl)cc2Cl)c(=O)[nH]1,1.6%,-2.1,-5.3%,0.0%,-0.4%,-2.5
CCCCCCOC(=O)c1cccnc1,nt,nt,-3.0%,-10.6%,nt,nt
Cc1cc(C)cc(N(CC(=O)Nc2ccccc2-c2ccccc2)S(=O)(=O)c2ccccc2)c1,11.0%,-7.1,1.8%,?,18.5%,8.1
COc1ccc(C(C)=O)cc1COc1cccc2cccnc12,-8.1%,nt,4.0%,?,-35.4%,-4.4
Cn1c(SCC(=O)Nc2cccc(S(=O)(=O)NC3=NCCCCC3)c2)nnc1-c1ccccc1,4.8%,4.3,?,?,nt,-2.3
Cc1ccsc1C(=O)OCC(=O)N1CCOCC1,1.6%,72.6*,63.9%,18.1%,0.3%,35.0*
O=C(NCc1cccs1)C1CC(c2ccc(F)cc2)=NO1 (stereo not given),5.6%,48.7*,42.0%,?,nt,28.3*
C/C(=N\NS(=O)(=O)c1ccccc1)c1ccc2c(c1)OCO2,0.5%,15.7,79.2%,40.0%,nt,12.4*
Cc1nc(-c2ccc(O)c(O)c2)cs1,?,-7.6,nt,-29.6%,-11.6%,-1.0
CCS(=O)(=O)C(C)(CCl)C(=O)Nc1ccc(C(=O)OC)cc1 (stereo not given),4.3%,41.4,16.9%,12.4%,1.2%,7.3
COc1cc(C=O)c(Br)cc1OCc1ccc(C)cc1,-1.0%,87.4*,58.2%,128.5%,-0.3%,46.6*
CC(C)c1ccc(NC(=O)Cn2nnc(C(=O)NCc3ccco3)c2N)cc1,-2.8%,-3.4,28.5%,11.7µM*,-0.5%,10.3

# High-throughput results from PubChem BioAssay.
